The results in this text go back to PubChem BioAssay (NCATS).

Assay [1] can be described thus: Cytometric Cell-Based qHTS for Inhibitors of the mTORC1 Signaling Pathway in MEF (Tsc2-/-, p53-/-) Cells (AID 2660).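 Also: percent of cells above a phospho-rpS6 to PI ratio cutoff in each well; series mostly up to about 38 µM.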 An outline of the steps: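 Tsc2-/-, p53-/- MEFs (empty vector) exposed to compound 24 h at 37 C, fixed, stained with Alexa-488 anti-phospho-rpS6 Ser235/236 and propidium iodide. Acumen laser scanning; phospho-S6/PI ratio thresholded against 7.5 nM rapamycin, reported as % positive cells.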

Assay [2] is described as follows: High Content Imaging Cell-Based qHTS for Inhibitors of the mTORC1 Signaling Pathway in MEF (Tsc2-/-, p53-/-) Cells (AID 2666).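 Also: percent of cells scored positive for phospho-rpS6 Ser235/236 immunostaining by imaging.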 The gist of the method:
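Phospho-rpS6 (Ser235/236) immunofluorescence, normalized and scored as % positive cells using rapamycin and DMSO controls, was read in empty-vector Tsc2-/-, p53-/- MEFs after 24 h compound exposure at 37 C; propidium iodide counted cells.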

Assay [3] in a line: Validation screen for small molecules that induce DNA re-replication in MCF 10A normal breast cells (AID 463097). Also: nearly all actives have a fitted effect of over 60% in size. Also: potency is read from the fitted curve at half-maximal effect. The gist of the method:
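DNA re-replication was detected as a rise in nuclei with elevated Hoechst fluorescence after a 48 hr compound exposure of MCF 10A cells at 37 C.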

Assay [4] has as its target Ubiquitin carboxyl-terminal hydrolase 2 (Homo sapiens) (UniProt O75604). In words: qHTS Validation Assay for Inhibitors of Ubiquitin-specific Protease USP2a Using CHOP2 as the Reporter (AID 463106). The gist of the method:
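USP2 core (10 nM final) was preincubated with compound 30 min at RT in pH 8.0 Tris/CaCl2/beta-ME/CHAPS buffer. Ub-CHOP2 and reporter substrate (25 nM final each) were then added, with fluorescence (Ex 485/Em 531) read after 60 min. Data were normalized to NEM full inhibition and fitted to concentration-response curves.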
(In qHTS, concentration-response curves come from the screen itself.)

In assay [5] the target is DNA polymerase III PolC-type (Bacillus subtilis (strain 168)) (UniProt P13267). In words: qHTS Validation Assay for the Inhibitors of DNA Replication in Gram-Positive Bacteria (AID 485295). Also: potency is read from the fitted curve at half-maximal effect. The gist of the method:
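Primed replication of single-stranded M13Gori by a four-protein B. subtilis holoenzyme is measured at room temperature. Double-stranded product is quantified by PicoGreen fluorescence after an EDTA stop; inhibition is scaled between DMSO and EDTA controls.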

Assay [6] has as its target Tumor susceptibility gene 101 protein (Homo sapiens) (UniProt Q99816). In words: qHTS Validation Assay for Iinhibitors of HIV-1 Budding by Blocking the Interaction of PTAP/TSG101 (AID 485342; calls by dose curve). The gist of the method: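 Fluorescence anisotropy measured PTAP-Tsg101 interaction. Final concentrations were 10 uM protein domain and 50 nM labeled peptide, equilibrated 20 min at room temperature.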

Assay [7] addresses Beta-2 adrenergic receptor (Homo sapiens) (UniProt P07550). In words: qHTS validation assay of beta-arrestin-biased ligands of beta2-adrenergic receptor (AID 485366). The gist of the method:
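Tango cells expressing recombinant beta2-AR and beta-arrestin with tTA-driven luciferase, in DMEM with 1% FBS. Compounds were titrated up to 46 microM for 18 hr at 37 degrees C. Luminescence was read 15 min after substrate; curves were fitted and class-assigned.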

The nature of assay [8]: Quantitative high throughput screen for delayed death inhibitors of the malarial parasite plastid, 96 hour incubation (AID 488745). Also: nearly all actives have a fitted effect of over 70% in size. Also: potency is read from the fitted curve at half-maximal effect. An outline of the steps:
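Growth of reporter-bearing P. falciparum in red cells is measured after 96 h with compound, covering two erythrocytic cycles. Luminescence from the integrated luciferase serves as the growth signal.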

Assay [9] is described as follows: Quantitative high throughput screen for delayed death inhibitors of the malarial parasite plastid, 48 hour incubation (AID 488752). Also: nearly all actives have a fitted effect of over 65% in size. Also: potency is read from the fitted curve at half-maximal effect. The gist of the method: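 One parasite generation (48 h, 37 C, 5% CO2) of luciferase-reporter P. falciparum in erythrocytes is run with test compound; decreased luminescence indicates inhibited growth.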
Assay [10] addresses Thioredoxin reductase 1, cytoplasmic (Rattus norvegicus) (UniProt O89049). In words: qHTS Assay for Substrates of Mammalian Selenoprotein Thioredoxin Reductase 1 (TrxR1) (AID 488772).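 Also: NADPH fluorescence in the first read after selenite addition and not the 8 min delta; series mostly up to about 57 µM; a drop in NADPH fluorescence below the no-compound background marks a TrxR1 substrate.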 The gist of the method:
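Quantitative HTS in Tris-HCl buffer at pH 7.5 with EDTA and Tween-20, using rat TrxR1, 400 uM NADPH and 400 uM selenite (final). A fall in initial NADPH fluorescence relative to background marked substrate behaviour.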

Assay [11] has the same target. Description: qHTS Assay for Inhibitors of Mammalian Selenoprotein Thioredoxin Reductase 1 (TrxR1) (AID 488773).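 Also: drop in NADPH fluorescence over an 8 min run after selenite addition; series mostly up to about 57 µM; nearly all actives have a fitted effect of over 40% in size.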 The conditions noted are these: Potency: inhibition. The gist of the method:
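Steps: enzyme (90 nM) plus NADPH (400 uM final), 5 min at ~22 deg C; compound added, 15 min; selenite (400 uM final) added; fluorescence followed for 8 min. Concentration-response curves derived from the normalized delta values.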

For assay [12], the target named is Flap endonuclease 1 (Homo sapiens) (UniProt P39748). In words: qHTS Validation Assay for the Inhibitors of Human Flap endonuclease 1 (FEN1) (AID 488816). Also: potency is read from the fitted curve at half-maximal effect. An outline of the steps: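 Human FEN1 (10 nM) preincubated 15 min at room temperature with compounds, then flap DNA substrate added at 50 nM final. Fluorescence read at 0 and 15 min; concentration-response fitted with four-parameter Hill equation.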

The target of assay [13] is M-phase phosphoprotein 8 (Homo sapiens) (UniProt Q99549). In words: qHTS Validation Assay for Inhibitors for MPP8 Chromodomain Interactions with Methylated Histone Tails (AID 488949). Also: nearly all actives have a fitted effect of over 55% in size. Also: potency is read from the fitted curve at half-maximal effect. An outline of the steps:
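Disruption of the preformed MPP8–trimethyl-H3K9 peptide complex (both 50 nM, 30 min, RT) is measured after 30 min compound exposure, using AlphaScreen proximity beads; aurintricarboxylic acid titration serves as plate control.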

Assay [14] deals with Methanococcus maripaludis chaperonin (MmCpn) (UniProt Q6LX38). In words: High-Throughput Screening for Modulators of Cytosolic Chaperonin Activity: MmCpn Primary Screen (AID 488978).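 Also: 50 nM MmCpn enzyme hydrolysing 30 µM ATP at 37 °C.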 An outline of the steps:
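Measures ATPase turnover of the M. maripaludis chaperonin (50 nM final) against 30 uM ATP over 10 min at 37C, with compound added 5 min beforehand at room temperature. ADP is quantified by HTRF immunodetection.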

Assay [15] is described as follows: Cytometry Cell-Based qHTS for Inhibitors of the mTORC1 Signaling Pathway in MEF cells (AID 2668).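 Also: Tsc2-/- p53-/- mouse embryonic fibroblasts stably re-expressing wild-type Tsc2; percent cells positive for phospho-rpS6 Ser235/236 relative to propidium iodide stain; series mostly up to about 38 µM.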 An outline of the steps:
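Pathway inhibition in WT Tsc2-rescued Tsc2-/-, p53-/- MEFs is measured as the Alexa-488 phospho-rpS6 to propidium iodide intensity ratio after 24 hrs of compound at 37 degree Celsius. PI-stained cell number gives viability.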

The target of assay [16] is ATP-dependent 6-phosphofructokinase (Trypanosoma brucei brucei) (UniProt O15648). Description: qHTS Validation Assay to Find Inhibitors of T. brucei phosphofructokinase (AID 485368). The gist of the method:
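Activity was read as ADP production by luminescence (ADP-Glo) after 45 min at room temperature. The enzyme was 1.25nM PFK in 0.1M TEA pH 8.0 with 0.5 mM F6P, 0.1mM ATP and 5 mM MgCl2. Compounds were titrated up to 57 uM and % activity normalized to no-enzyme and full-enzyme controls.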

The target in assay [17] is Chromobox protein homolog 1 (Homo sapiens) (UniProt P83916). Description: qHTS Validation Assay for Inhibitors of HP1-beta Chromodomain Interactions with Methylated Histone Tails (AID 488953). Also: nearly all actives have a fitted effect of over 50% in size. Also: potency is read from the fitted curve at half-maximal effect. An outline of the steps: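 Measured as loss of AlphaScreen luminescence from streptavidin donor and nickel acceptor beads (10 ug/mL final) bridging HP1-beta and biotin-H3(1-18)K9me3, each 50 nM. Compounds met the preassembled complex for 30 min at RT.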

Assay [18] is described as follows: High Content Imaging Cell-Based qHTS for Inhibitors of the mTORC1 Signaling Pathway in MEF Cells (AID 2667).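 Also: Tsc2-/- p53-/- MEFs stably re-expressing wild-type Tsc2 exposed 24 h; series mostly up to about 38 µM.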 An outline of the steps: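 WT MEFs (Tsc2-/-, p53-/- re-expressing Tsc2), in DMEM + 10% FBS, were treated with compound for 24 h at 37 C. Cells were then fixed and stained for phospho-rpS6 Ser235/236 with propidium iodide as cell count. Values are % positive cells, with thresholds set against rapamycin-treated cells.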

Assay [19] can be described thus: qHTS Validation Assay to Find Inhibitors of Chronic Active B-Cell Receptor Signaling (AID 485345; active = well fitted curve in the direction sought with a large enough effect in the main read-out, with a control signal flat, not every such curve was filed as active). The gist of the method:
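TMD8 ABC-DLBCL cells stably carrying doxycycline-inducible IkappaBalpha–green luciferase fusion plus unfused red luciferase; compounds 46 uM to 3 nM, 4 h at 37C with doxycycline. Corrected green/red luminescence ratio normalized to 10 uM MG-132 and basal cell wells; curves fitted.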

Where “and” joins values, the source holds several entries; their conditions need not be identical. Equal entries are not always repeated. Results filed as inconclusive are left out. Calls of active or inactive are those of the source. Unless noted, calls follow the shape of the dose curve; as a rule, active = well fitted curve in the direction sought with a large enough effect; inconclusive = small, poorly fitted or top-dose-only effect, or another doubt; inactive = no such curve, though single readings can be large; an effect the other way counts as inactive or inconclusive.

Ubiquitin carboxyl-terminal hydrolase 2 (Homo sapiens), sequence (O75604 whole entry, looked up): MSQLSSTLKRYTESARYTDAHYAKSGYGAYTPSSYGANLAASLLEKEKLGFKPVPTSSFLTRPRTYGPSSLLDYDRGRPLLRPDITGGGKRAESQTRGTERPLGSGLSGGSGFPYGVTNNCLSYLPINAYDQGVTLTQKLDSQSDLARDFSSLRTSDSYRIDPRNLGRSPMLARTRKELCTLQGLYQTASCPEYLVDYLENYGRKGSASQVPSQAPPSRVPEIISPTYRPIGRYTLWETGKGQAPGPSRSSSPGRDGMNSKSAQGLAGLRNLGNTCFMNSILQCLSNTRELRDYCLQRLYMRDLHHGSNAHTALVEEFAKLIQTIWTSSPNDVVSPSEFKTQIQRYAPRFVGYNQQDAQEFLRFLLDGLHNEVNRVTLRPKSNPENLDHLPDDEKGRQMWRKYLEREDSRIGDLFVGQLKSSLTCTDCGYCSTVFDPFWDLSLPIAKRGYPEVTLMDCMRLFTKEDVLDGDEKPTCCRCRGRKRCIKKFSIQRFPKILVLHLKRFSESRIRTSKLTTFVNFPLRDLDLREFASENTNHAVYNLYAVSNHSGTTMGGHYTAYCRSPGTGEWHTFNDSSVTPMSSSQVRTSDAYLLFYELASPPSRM
Thioredoxin reductase 1, cytoplasmic (Rattus norvegicus), sequence (O89049 whole entry, looked up): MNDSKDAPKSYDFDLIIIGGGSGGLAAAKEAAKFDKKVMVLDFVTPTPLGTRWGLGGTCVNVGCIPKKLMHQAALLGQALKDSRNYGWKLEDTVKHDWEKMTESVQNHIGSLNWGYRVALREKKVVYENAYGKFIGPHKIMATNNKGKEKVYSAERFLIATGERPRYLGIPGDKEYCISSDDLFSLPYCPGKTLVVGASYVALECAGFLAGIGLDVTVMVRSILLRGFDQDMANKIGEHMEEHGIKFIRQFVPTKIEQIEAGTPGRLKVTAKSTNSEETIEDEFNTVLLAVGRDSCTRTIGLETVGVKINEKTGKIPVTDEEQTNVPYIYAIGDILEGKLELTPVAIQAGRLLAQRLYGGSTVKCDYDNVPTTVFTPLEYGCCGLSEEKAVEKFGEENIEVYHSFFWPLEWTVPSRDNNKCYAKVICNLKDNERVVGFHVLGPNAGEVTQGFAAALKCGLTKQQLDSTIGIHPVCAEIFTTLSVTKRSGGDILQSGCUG
ATP-dependent 6-phosphofructokinase (Trypanosoma brucei brucei), sequence (O15648 whole entry, looked up): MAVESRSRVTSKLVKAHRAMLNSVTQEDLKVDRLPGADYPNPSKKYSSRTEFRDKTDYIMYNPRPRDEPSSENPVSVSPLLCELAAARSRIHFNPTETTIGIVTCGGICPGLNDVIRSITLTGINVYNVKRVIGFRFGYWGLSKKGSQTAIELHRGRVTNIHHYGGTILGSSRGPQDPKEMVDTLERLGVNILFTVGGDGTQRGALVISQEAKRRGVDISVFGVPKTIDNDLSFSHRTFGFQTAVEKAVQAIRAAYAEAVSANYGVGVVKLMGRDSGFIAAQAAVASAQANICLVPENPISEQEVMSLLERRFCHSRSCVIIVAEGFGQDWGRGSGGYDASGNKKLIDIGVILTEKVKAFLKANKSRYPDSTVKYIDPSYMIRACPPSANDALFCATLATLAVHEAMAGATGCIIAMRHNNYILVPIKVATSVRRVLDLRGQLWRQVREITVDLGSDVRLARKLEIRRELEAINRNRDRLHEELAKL
Beta-2 adrenergic receptor (Homo sapiens), sequence (P07550 whole entry, looked up): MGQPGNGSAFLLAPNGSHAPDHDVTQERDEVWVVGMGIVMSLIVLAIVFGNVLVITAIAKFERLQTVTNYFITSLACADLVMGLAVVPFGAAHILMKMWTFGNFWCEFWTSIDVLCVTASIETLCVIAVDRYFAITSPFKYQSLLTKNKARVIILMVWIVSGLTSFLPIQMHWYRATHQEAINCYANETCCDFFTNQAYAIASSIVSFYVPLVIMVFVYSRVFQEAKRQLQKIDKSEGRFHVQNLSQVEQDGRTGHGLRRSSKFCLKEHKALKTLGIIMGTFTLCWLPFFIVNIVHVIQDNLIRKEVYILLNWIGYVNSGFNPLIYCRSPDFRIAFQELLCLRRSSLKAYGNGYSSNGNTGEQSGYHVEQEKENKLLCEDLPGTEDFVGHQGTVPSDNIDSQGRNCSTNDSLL
Tumor susceptibility gene 101 protein (Homo sapiens), sequence (Q99816 whole entry, looked up, the tested form may be a part): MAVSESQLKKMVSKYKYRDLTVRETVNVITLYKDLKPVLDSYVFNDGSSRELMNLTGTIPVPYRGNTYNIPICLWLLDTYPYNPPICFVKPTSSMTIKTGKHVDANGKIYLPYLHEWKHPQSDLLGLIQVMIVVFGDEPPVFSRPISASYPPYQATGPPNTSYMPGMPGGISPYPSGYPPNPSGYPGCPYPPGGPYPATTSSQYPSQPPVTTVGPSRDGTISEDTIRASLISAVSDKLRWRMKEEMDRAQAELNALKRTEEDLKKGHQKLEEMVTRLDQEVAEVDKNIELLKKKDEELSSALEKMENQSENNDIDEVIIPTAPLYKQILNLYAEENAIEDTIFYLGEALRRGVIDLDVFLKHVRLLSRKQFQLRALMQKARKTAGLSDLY
Flap endonuclease 1 (Homo sapiens), sequence (P39748 whole entry, looked up): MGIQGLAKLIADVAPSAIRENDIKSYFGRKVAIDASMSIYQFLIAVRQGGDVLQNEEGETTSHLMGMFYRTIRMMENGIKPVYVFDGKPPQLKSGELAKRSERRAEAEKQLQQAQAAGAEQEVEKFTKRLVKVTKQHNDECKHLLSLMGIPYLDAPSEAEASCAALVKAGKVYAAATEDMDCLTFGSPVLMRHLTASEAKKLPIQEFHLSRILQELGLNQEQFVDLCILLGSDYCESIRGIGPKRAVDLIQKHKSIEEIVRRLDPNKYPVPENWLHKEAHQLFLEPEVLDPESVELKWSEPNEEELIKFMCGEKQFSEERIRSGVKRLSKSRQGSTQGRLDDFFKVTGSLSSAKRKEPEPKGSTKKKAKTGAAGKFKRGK
Chromobox protein homolog 1 (Homo sapiens), sequence (P83916 whole entry, looked up): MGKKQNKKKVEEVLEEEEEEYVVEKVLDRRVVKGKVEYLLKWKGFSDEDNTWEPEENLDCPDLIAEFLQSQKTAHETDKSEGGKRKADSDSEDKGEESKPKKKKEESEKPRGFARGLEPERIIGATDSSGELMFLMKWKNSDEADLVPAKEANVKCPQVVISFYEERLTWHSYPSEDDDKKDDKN
Methanococcus maripaludis chaperonin (MmCpn), sequence (Q6LX38 1-543): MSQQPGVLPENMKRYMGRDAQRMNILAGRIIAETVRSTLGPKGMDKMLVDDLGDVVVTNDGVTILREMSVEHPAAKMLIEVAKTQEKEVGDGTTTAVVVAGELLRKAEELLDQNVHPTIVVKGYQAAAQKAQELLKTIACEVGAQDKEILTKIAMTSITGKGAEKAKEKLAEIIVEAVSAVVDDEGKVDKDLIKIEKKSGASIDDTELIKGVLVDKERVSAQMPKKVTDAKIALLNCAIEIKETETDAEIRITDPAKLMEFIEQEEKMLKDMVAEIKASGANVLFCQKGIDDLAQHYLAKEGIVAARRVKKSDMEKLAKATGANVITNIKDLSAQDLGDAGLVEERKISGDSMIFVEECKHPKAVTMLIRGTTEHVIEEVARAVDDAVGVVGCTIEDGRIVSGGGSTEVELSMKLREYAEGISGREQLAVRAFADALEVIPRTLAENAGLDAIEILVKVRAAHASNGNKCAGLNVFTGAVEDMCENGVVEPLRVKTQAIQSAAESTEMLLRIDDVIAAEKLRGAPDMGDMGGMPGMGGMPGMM
M-phase phosphoprotein 8 (Homo sapiens), sequence (Q99549 whole entry, looked up): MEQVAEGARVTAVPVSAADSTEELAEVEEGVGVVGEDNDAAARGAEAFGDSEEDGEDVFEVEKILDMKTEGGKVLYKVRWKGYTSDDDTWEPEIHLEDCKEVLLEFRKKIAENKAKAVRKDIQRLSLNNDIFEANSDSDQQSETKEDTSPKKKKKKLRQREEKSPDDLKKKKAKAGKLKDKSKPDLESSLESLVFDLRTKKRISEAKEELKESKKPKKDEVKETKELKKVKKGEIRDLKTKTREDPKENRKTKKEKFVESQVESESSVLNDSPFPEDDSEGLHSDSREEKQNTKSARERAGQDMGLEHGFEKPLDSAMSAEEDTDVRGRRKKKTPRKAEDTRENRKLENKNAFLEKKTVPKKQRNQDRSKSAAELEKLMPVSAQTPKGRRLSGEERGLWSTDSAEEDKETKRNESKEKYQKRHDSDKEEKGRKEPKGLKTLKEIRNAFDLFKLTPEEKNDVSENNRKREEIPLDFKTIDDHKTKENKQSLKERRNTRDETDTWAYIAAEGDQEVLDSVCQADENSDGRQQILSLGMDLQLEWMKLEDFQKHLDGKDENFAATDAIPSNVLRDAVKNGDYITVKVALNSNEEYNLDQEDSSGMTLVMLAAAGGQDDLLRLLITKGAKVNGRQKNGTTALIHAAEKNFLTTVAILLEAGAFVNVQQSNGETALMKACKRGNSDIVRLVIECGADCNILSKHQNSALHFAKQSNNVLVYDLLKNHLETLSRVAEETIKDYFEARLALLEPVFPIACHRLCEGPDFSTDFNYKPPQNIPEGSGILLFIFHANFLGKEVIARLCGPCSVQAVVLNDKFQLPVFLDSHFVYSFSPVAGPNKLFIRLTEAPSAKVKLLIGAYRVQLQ

For the compound `CCC1(O)CC2CN(CCc3c([nH]c4ccccc34)[C@@](C(=O)OC)(c3cc4c(cc3OC)N(C=O)C3[C@]45CCN4CC=C[C@@](CC)([C@@H](OC(C)=O)[C@]3(O)C(=O)OC)[C@H]45)C2)C1` (stereo not given in full), the call in [1], in assay [6], in assay [7], in assay [10] and in assay [14] was inactive. For the same compound, the Potency entry in [2], in assay [4], in assay [5], in [11], in assay [12] and in assay [13] was “inactive” throughout. Besides, the results for the Potency in assay [3], in assay [8] and in assay [9] were 44.7 nM (active), 117 nM (active) and 131 nM (active), respectively.
Turning to `CCCCC[C@H](CC(=O)NO)C(=O)N[C@H](C(=O)N1CCC[C@H]1CO)C(C)C`, the outcome in [1], in assay [6] and in assay [10] was inactive. Further, the Potency entry in [2], in [15], in [3], in assay [4], in assay [5] and in assay [16] was “inactive” each time. Further, the Potency result in [11], in assay [12], in assay [13] and in assay [17] was “inactive” each time. In [8], the Potency is 1170 nM (active).
Take `O=C(O)c1cc2cc(F)ccc2[nH]1`: the compound was classed as inactive in [1], in assay [6], in assay [19], in assay [7], in assay [10] and in assay [14]. Also, the Potency result in [18], in assay [15], in assay [3], in assay [4], in assay [5] and in assay [8] was “inactive” throughout. In addition, the Potency entry in assay [9], in assay [11], in assay [12] and in assay [17] was “inactive” in each case.
`N=C(N)c1ccc(N)cc1`: the compound was classed as inactive in assay [1], in assay [6], in assay [19], in assay [7] and in assay [10]. Further, the Potency result in assay [18], in assay [15], in assay [3], in assay [4], in assay [5] and in [16] was “inactive” throughout. The Potency result in assay [8], in [9], in assay [11], in [12] and in assay [13] was “inactive” each time.
`NCCS(=O)O`: the compound was classed as inactive in assay [1], in assay [6], in assay [19], in assay [7], in assay [10] and in [14]. The Potency result in assay [18], in [15], in assay [3], in assay [4], in assay [5] and in [8] was “inactive” in each case. Moreover, the Potency result in assay [9], in assay [11], in [12] and in assay [13] was “inactive” each time.
Regarding `C#CC(N)CCC(=O)O` (stereo not given), the outcome in assay [1], in assay [6], in [19], in [7], in [10] and in assay [14] was inactive. For the same compound, the Potency result in assay [18], in assay [15], in [3], in assay [4], in assay [5] and in assay [16] was “inactive” throughout. Besides, the Potency entry in assay [8], in [11], in assay [12], in assay [13] and in assay [17] was “inactive” in each case.
On to `Nc1ccc(-c2nc3ccc(-c4nc5ccc(N)cc5[nH]4)cc3[nH]2)cc1`, for which the call in assay [1], in assay [6] and in assay [10] was inactive. Also, the Potency entry in [2], in assay [15] and in [11] was “inactive” each time. Further, the Potency in [5] was 21200 nM (active); in assay [8], 262 nM (active); in assay [12], 21200 nM (active); in assay [13], 44.7 µM (active) and 26.7 µM (active); in assay [17], 39800 nM (active).
With `CC1=C(C(=O)O)N2C(=O)[C@@H](NC(=O)C(N)C3=CCC=CC3)[C@H]2SC1` (stereo not given in full), the call in assay [1], in assay [6], in assay [19], in [7] and in assay [14] was inactive. Also, the Potency entry in assay [18], in [15], in [3], in [4], in assay [5] and in assay [16] was “inactive” in each case. In addition, the Potency result in [8], in assay [9], in assay [11], in assay [13] and in [17] was “inactive” throughout.
